Results: PMC5540273 (PLoS ONE, 2017)

How the values were obtained:
Settings in all cases: concentration: 1 μM, replicates: in singlicate; n = 1
[1] = tested on: ACVR2B
[2] = tested on: ACVRL1
[3] = tested on: T1, ADCK3
T1 construct: gene CABC1

[4] = tested on: ADCK4
[5] = tested on: AKT1
[6] = tested on: AKT2
[7] = tested on: AKT3
[8] = tested on: ALK
[9] = tested on: T2, AMPK-alpha1
T2 construct: gene PRKAA1

[10] = tested on: T3, AMPK-alpha2
T3 construct: gene PRKAA2

[11] = tested on: ANKK1
[12] = tested on: T4, ARK5
T4 construct: gene NUAK1

[13] = tested on: T5, ASK1
T5 construct: gene MAP3K5

[14] = tested on: T6, ASK2
T6 construct: gene MAP3K6

[15] = tested on: AURKA
[16] = tested on: AURKB
[17] = tested on: AURKC
[18] = tested on: AXL
[19] = tested on: T7, BIKE
T7 construct: gene BMP2K

[20] = tested on: BLK
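Also: KINOMEscan kinase panel screen.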

| SMILES | %Inh [1] [%] | %Inh [2] [%] | %Inh [3] [%] | %Inh [4] [%] | %Inh [5] [%] | %Inh [6] [%] | %Inh [7] [%] | %Inh [8] [%] | %Inh [9] [%] | %Inh [10] [%] | %Inh [11] [%] | %Inh [12] [%] | %Inh [13] [%] | %Inh [14] [%] | %Inh [15] [%] | %Inh [16] [%] | %Inh [17] [%] | %Inh [18] [%] | %Inh [19] [%] | %Inh [20] [%] |
| --- | --- | --- | --- | --- | --- | --- | --- | --- | --- | --- | --- | --- | --- | --- | --- | --- | --- | --- | --- | --- |
| CS(=O)(=O)c1ccc(-c2nc3n(c2-c2ccncc2)CCC3)cc1 [SKF-105942] | 0 | 0 | 11 | 58 | 0 | 100 | 0 | 28 | 24 | 0 | 0 | 8 | 11 | 0 | 0 | 34 | 0 | 0 | 3 | 9 |
| COC(=O)c1c(-c2ccccc2)c2cc(C(=O)O)ccc2c(=O)n1Cc1ccccc1 | 0 | 20 | 0 | 0 | 0 | 0 | 1 | 0 | 0 | 7 | 0 | 5 | 0 | 0 | 0 | 11 | 0 | 0 | 0 | 0 |
| O=C(Nc1n[nH]c2nc(-c3nccs3)c(Br)cc12)C1CCCC1 [SB-742609] | 11 | 0 | 0 | 14 | 0 | 10 | 1 | 26 | 0 | 18 | 0 | 0 | 0 | 13 | 0 | 13 | 11 | 0 | 0 | 31 |
| COc1cc2ncnc(Nc3ccc4nc(-c5ccccc5)[nH]c4c3)c2cc1OC.Cl [GW282450] | 0 | 0 | 10 | 16 | 0 | 0 | 0 | 0 | 0 | 0 | 16 | 0 | 0 | 0 | 99.1 | 28 | 48 | 23 | 14 | 26 |
| Cc1cccc(-c2nc(C)cc(Nc3ccncc3)n2)n1 [GSK257997] | 7 | 0 | 18 | 24 | 0 | 3 | 0 | 20 | 3 | 12 | 0 | 0 | 0 | 0 | 21 | 0 | 13 | 7 | 21 | 32 |
| COc1cc2ncn(-c3cc(OCC4CCCO4)c(C(N)=O)s3)c2cc1OC (stereo not drawn) [GSK204607] | 0 | 0 | 23 | 12 | 0 | 0 | 0 | 0 | 0 | 2 | 0 | 17 | 7 | 0 | 0 | 1 | 80 | 0 | 72 | 0 |
| Cc1cccc(-c2nc(Nc3ccc4[nH]ncc4c3)c3ccccc3n2)n1 [GW857175] | 0 | 0 | 0 | 0 | 29 | 55 | 0 | 19 | 0 | 2 | 0 | 1 | 0 | 13 | 0 | 3 | 22 | 26 | 33 | 3 |
| Cc1ccc(-c2cc(-c3c[nH]nc3-c3ccccn3)ccn2)cc1 [GW684088] | 49 | 0 | 22 | 37 | 0 | 0 | 0 | 16 | 0 | 0 | 0 | 94.7 | 0 | 0 | 2 | 0 | 10 | 5 | 20 | 0 |
| COc1ccc2nc(-c3cccc(C)n3)nc(Nc3ccncc3)c2c1 [GSK204919] | 0 | 0 | 25 | 3 | 0 | 5 | 0 | 24 | 0 | 16 | 0 | 6 | 8 | 0 | 0 | 3 | 6 | 2 | 3 | 31 |
